DT40 TDP1 no CPT: qHTS for Inhibitors of human tyrosyl-DNA phosphodiesterase 1 (TDP1): qHTS in cells in absence of CPT; DT40 Tdp1-/- hTDP1 cells, no CPT, ATP luminescence, 48 h; 420,000 tested, 15% active; Potency, µM (highest dose often 46.2 µM), most hits filed as inhibitors; AID 686978, 2013; further: nearly all actives have a fitted effect of over 55% in size
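Chicken DT40 Tdp1-/- cells complemented with human TDP1, screened without camptothecin (DMSO vehicle only), 400 cells/well. Compounds pin-transferred, cells incubated at 37 °C for at least 48 hr. Growth read as ATP-dependent luminescence (CellTiter-Glo, 30 min at RT).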
ELG1 DNA repair: blocks ELG1-dependent DNA repair in HEK293T cells | HEK293T ELG1-luciferase reporter, luminescence, 16 h; DNA damage induced by 5-fluorouridine | Potency, µM (titrated, usually from 46.1 µM), hits mostly inhibitors | 330,000 tested, 2.3% active; further: nearly all actives have a fitted effect of over 55% in size
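Luminescence from the luciferase reporter, measured 30 min after ONE-Glo reagent at room temperature, was the read-out. Beforehand, 2,000 cells per well were exposed for 16 hr at 37 °C to 5-fluorouridine together with compound or vehicle.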
HT1080NT lethal: kills 2HG-producing HT-1080-NT fibrosarcoma cells | HT-1080-NT fibrosarcoma viability, CellTiter-Glo ATP luminescence, 48 h | Potency, µM (doses to about 46.1 µM), actives largely listed as cytotoxic | 360,000 tested, 1.6% active;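 further: NT is the 2HG producing partner of a matched IDH1 knockdown line; nearly all actives have a fitted effect of over 55% in size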
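HT-1080-NT; 750 cells/well; 5% FBS RPMI; 48 h compound, 37 degrees C; CellTiter-Glo luminescence; curve fitting and curve-class assignment.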
DT40 TDP1 CPT: growth inhibition of DT40 Tdp1-/-;hTDP1 cells with camptothecin (screen for TDP1 inhibitors). chicken DT40 Tdp1-/-;hTDP1 cells + 20 nM CPT, ATP luminescence, 48 h. 420,000 tested, 12% active. AID 686979. Potency, µM (top dose mostly 46.2 µM), most hits filed as inhibitors; further: nearly all actives have a fitted effect of over 55% in size
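Cell growth measured by CellTiter-Glo luminescence after a minimum 48 h, 37 C compound exposure with 20 nM CPT in Tdp1-knockout DT40 cells stably expressing hTDP1, seeded 400/well; qHTS titration format.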
IL-1B inflam inh: inhibitors of inflammasome signaling (IL-1 beta secretion). activity change, % at 57.5 µM. 360,000 tested, 4.7% active. THP-1 LPS/ATP IL-1B secretion, AlphaLISA, 16 h; active compounds read low; in the data active means activity change below about -50%; inconclusive means mostly about -30% to -49%
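Secreted IL-1B measured by AlphaLISA bead assay after 16 h compound exposure of THP-1 cells; compounds (final up to 57.5 uM) added 1 h before LPS (250 ng/mL) and ATP (1.25 mM) stimulation; lower signal means less secretion.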
HT1080 IDH1KD tx: kills HT-1080 cells with IDH1 knockdown; HT-1080 IDH1 knockdown viability, ATP luminescence, 48 h; Potency, µM (doses to about 46.1 µM), usual class: cytotoxic; 360,000 tested, 2% active
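% activity derives from luminescence (CellTiter-Glo), normalised to DMSO and no-cell wells. HT-1080-IDH1KD cells, 750/well, had 48 h compound exposure at 37 °C.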
A number is an active result; i = inactive; ? = inconclusive; nt = no result shown. This is a sample that favours compounds with a hit; in the whole collection about 19% have one here. Unless noted, the call rests on the fitted dose curve; in most records, active means well fitted curve in the direction sought with a large enough effect; inconclusive means small, poorly fitted or top-dose-only effect, or another doubt; inactive means no such curve, though single readings can be large; an effect the other way counts as inactive or inconclusive.

SMILES | DT40 TDP1 no CPT | ELG1 DNA repair | HT1080NT lethal | DT40 TDP1 CPT | IL-1B inflam inh | HT1080 IDH1KD tx
C=Cc1ccc(Cn2c(C(=O)O)c(CNC3CCCCC3)c3ccc(C)cc32)cc1 | i | nt | nt | i | nt | nt
Cc1ccc(SCC2(O)CCN(C(=O)c3ccc(Cl)cc3)CC2)cc1 | ? | i | i | ? | i | i
O=C(CCc1c[nH]c2ccccc12)NCCc1ccc(Cl)cc1 | i | i | i | i | ? | i
Cc1ccc2c(c1)-c1[nH]c(=S)ncc1CS2 | 18.4µM | i | i | ? | i | i
CCCCc1ccc(NC(=O)CSc2nc(=O)n(CCN(CC)CC)c3c2CCC3)cc1 | ? | i | i | ? | -80 | i
COc1ccc2c(c1OC)OCC2C (centres undefined) | 18µM | nt | i | ? | i | i
COCCN(CC1CCCN(C2Cc3ccccc3C2)C1)C(=O)CCC(N)=O (centres undefined) | ? | i | i | i | -52 | i
CC1CCN2c3cc(Cl)ccc3CC3(C(=O)OC(C)(C)OC3=O)C2C1 (centres undefined) | i | nt | nt | i | nt | nt
C#Cc1ccc(CN2CCN(CCCc3ccccc3)C(CCO)C2)cc1 (centres undefined) | ? | ? | i | i | -55 | i
CC(C)OCCCNC(=O)COc1ccc2oc3c(c2c1)CCCC3 | ? | i | i | ? | i | i
CC(=O)c1cccc(Nc2nn(-c3ccc(OC(F)(F)F)cc3)nc2C(C)=O)c1 | i | nt | nt | ? | nt | nt
O=C(NCCc1ccc(Cl)cc1)C1CCCN(c2ncnc3c2nc2n3CCCCC2)C1 (centres undefined) | ? | ? | i | ? | i | i
COc1ccc2c(/C=C/c3cc[n+](C)cc3)c[nH]c2c1 | 7.3µM | i | i | 9.2µM | i | i
CCCOc1ccc(C(=O)Nc2ccc(Cl)cn2)cc1 | i | ? | i | i | ? | i
CC1(C(=O)Nc2cccc3cccnc23)CCN1C(=O)CC1CC1 (centres undefined) | i | nt | i | i | i | i
COc1cccc(CNC[C@H]2O[C@@H](n3ccc(N)nc3=O)[C@H](O)[C@@H]2O)c1OCc1ccc(F)cc1Cl | i | nt | i | i | i | i
Cc1ccc2nc(NCc3ccccc3)c3nncn3c2c1 | i | nt | nt | i | nt | nt
O=C1c2cnc3nc(SCc4cccc(Cl)c4)nn3c2CC2c3ccccc3CCN12 (centres undefined) | 21µM | i | i | 15µM | i | i
COc1ccc(-c2nc(-c3ccc4c(c3)OCO4)[nH]c2-c2ccc(OC)cc2)cc1 | ? | 18µM | 18µM | ? | ? | ?
CCCCn1nnnc1C(c1cccs1)N1CCN(C/C=C/c2ccccc2)CC1 (centres undefined) | 23µM | nt | ? | 21µM | i | ?
CC(C)n1cc(C(=O)c2cc(Br)ccc2O)cc(C#N)c1=O | 18µM | i | i | ? | i | i
COc1ccc(N(CC(=O)NCc2ccc(Cl)cc2)S(=O)(=O)c2c(C)n[nH]c2C)cc1 | i | i | i | i | i | i
Cc1nc(C)c(-c2csc(Nc3ccc(O)cc3C)n2)s1 | 5.8µM | i | i | 16.4µM | i | i
CCNC(=O)COC(=O)c1ccc(NS(=O)(=O)c2ccc3c(c2)OCCO3)cc1 | i | i | i | i | i | i
O=C(OCc1c(-c2ccccc2)ncc2ccccc12)c1ccc(F)cc1 | 16µM | ? | i | ? | i | i
COC(=O)c1cc(S(=O)(=O)N2CCCCCC2)cn1C | i | ? | i | i | i | i
COc1ccc(S(=O)(=O)N2CCCCC2c2cc(C(=O)NCc3cccnc3)no2)cc1 (centres undefined) | ? | nt | i | 29.1µM | i | i
COc1cccc(CN2C(=O)CN(C3CCCCC3)C(=O)C2c2ccc(F)cc2)c1 (centres undefined) | ? | i | i | ? | i | i
COc1ccc(S(=O)(=O)Nc2ccc3c(c2)OCO3)cc1OC | i | i | i | i | i | i
NC(=S)N1OC[C@@H]2COc3ccc4ccccc4c3[C@@H]21 | 18µM | 12µM | ? | 18µM | -93 | ?

From PubChem
